{"source": "ChEMBL document CHEMBL4296182", "about": "“CO-ADD screening of NIH NCI Diversity Set V”"}
{"test_system": "Staphylococcus aureus", "experiment": "Antibacterial activity against Staphylococcus aureus MRSA ATCC 43300 (CO-ADD:GP_020); MIC in CAMBH media using NBS plates, by Resazurin F(560/590)", "assay_type": "functional", "conditions": "Concentration 20 uM, ASSAY_TEST Inhibition of Bacterial Growth, detection method Resazurin, Fluorescence (ex560/em590), MEDIA CAMHB, plate type 384well, CORNING #3640, time 18 hr", "units": {"Inhibition": "%"}}
{"smiles": "CCC(C)n1c(C)cc(=O)n1C(C)CC", "note": "(stereo not drawn)", "Inhibition": 2.1}
{"smiles": "CC(C)(C)N1CCC1CN", "note": "(stereo not drawn)", "Inhibition": 2.17}
{"smiles": "CCOc1ccc(/C=C2\\CCc3ccccc3C2=O)cc1", "Inhibition": -3.91}
{"smiles": "Cc1ccc(S(=O)(=O)NC(=O)Nc2nccs2)cc1", "Inhibition": 16.17}
{"smiles": "NC(=O)CCC(C(=O)O)N1C(=O)C2C3CCC(C3)C2C1=O", "note": "(stereo not drawn)", "Inhibition": -3.52}
{"smiles": "Cn1ncc2c(NCc3ccccc3)ncnc21", "Inhibition": 5.23}
{"smiles": "N#CNC(=N)c1ccccc1", "Inhibition": 0.25}
{"smiles": "CCOC(=O)/C=C/c1nc(O)c(C)c(C(=O)OCC)n1", "Inhibition": -2.98}
{"smiles": "Nc1o[nH]c(=O)c1C1CCCCC1", "Inhibition": 7.44}
{"smiles": "CCCCOc1ccc(OC(=O)Nc2cc(Cl)ccc2OC)cc1", "Inhibition": 13.88}
{"smiles": "O=C(COc1cc(Cl)c(Cl)cc1Cl)Nc1ccc([N+](=O)[O-])cc1Cl", "Inhibition": 25.16}
{"smiles": "NNC(=O)Cc1cc(O)[nH]n1", "Inhibition": 0.66}
{"smiles": "Cc1cccc(Nc2sc(C(=O)c3cc4cc(Cl)ccc4o3)c(N)c2C#N)c1", "Inhibition": 1.46}
{"smiles": "S=C1N(c2ccccc2)CN(C2CCCCC2)CN1c1ccccc1", "Inhibition": 0.84}
{"smiles": "[O-]/[N+](=C\\c1ccccc1)CC1(O)CCCCC1", "Inhibition": 12.91}
{"smiles": "COc1cc(-c2ccc(Nc3ccccc3C(=O)O)c(OC)c2)ccc1Nc1ccccc1C(=O)O", "Inhibition": 0.05}
{"smiles": "O[C@@H](c1cc(-c2ccc(C(F)(F)F)cc2)nc(C(F)(F)F)c1)[C@H]1CCCCN1", "Inhibition": 4.92}
{"smiles": "N#Cc1cnn(-c2cccc(Cl)c2)c1-n1cccc1", "Inhibition": 7.59}
{"smiles": "Cc1cccc(C)c1NC(=O)NCc1ccco1", "Inhibition": -11.45}
{"smiles": "NC(=O)Oc1cccc(OC(N)=O)c1", "Inhibition": 9.68}
{"smiles": "COc1ccc(C2OC3=Nc4cc(C)c(C)cc4NC3=C2O)cc1", "note": "(stereo not drawn)", "Inhibition": 19.36}
{"smiles": "CC1(C)CC(=O)C(CC(=O)c2ccccc2)=C(NNC(=N)N)C1", "Inhibition": 1.47}
{"smiles": "COc1ccc2c(c1)C(=O)C1NC(=O)NC(=O)C1(Br)N2", "note": "(stereo not drawn)", "Inhibition": 19.24}
{"smiles": "[O-][n+]1nc2ccccc2c2ccccc21", "Inhibition": 3.86}
{"smiles": "NC(=O)N/N=C1\\CC2CC1C1C=CCC21", "note": "(stereo not drawn)", "Inhibition": 5.27}
{"smiles": "Sc1cnnc2ccccc12", "Inhibition": -0.57}
{"smiles": "NC(=O)c1cc2c3ccccc3ccn2c1-c1ccccc1", "Inhibition": 8.37}
{"smiles": "CC12CCC(/C(=N/c3ccc(/N=C4\\C(=O)C5(C)CCC4C5(C)C)cc3)C1=O)C2(C)C", "Inhibition": -7.11}
{"smiles": "O=C(Nc1ccc(Oc2ccc(NC(=O)Nc3ccccc3Cl)cc2)cc1)Nc1ccccc1Cl", "Inhibition": 19.6}
{"smiles": "COCC(=O)OC1CCn2c1nc1c2C(=O)C(C)=C(NC(C)=O)C1=O", "note": "(stereo not drawn)", "Inhibition": 9.15}
{"smiles": "O=c1nc2onnc2c(/C=N\\O)[nH]1", "Inhibition": 11.4}
{"smiles": "O=C(O)CSc1ccc(NC(=O)Nc2ccccc2F)cc1", "Inhibition": 18.21}
{"smiles": "Nc1cc(-c2ccccc2)ccc1O", "Inhibition": 13.15}
{"smiles": "O=C1/C(=N\\c2cccc(Cl)c2)CC(c2ccc(Cl)cc2)N1c1cccc(Cl)c1", "note": "(stereo not drawn)", "Inhibition": 20.38}
{"smiles": "CC(=O)NS(=O)(=O)c1ccc2sc(C)nc2c1", "Inhibition": 3.75}
{"smiles": "COc1ccc(/C(C#N)=C/c2cccnc2)cc1", "Inhibition": 17.02}
{"smiles": "Cn1cnc([N+](=O)[O-])c1Sc1nnc(-c2cccnc2)n1C", "Inhibition": 12.02}
{"smiles": "CN(C)c1ccc(/C=C(\\C#N)C(=O)c2ccccc2)cc1", "Inhibition": 3.86}
